# Laboratory results published in paper PMC13494018.
# Unmarked numbers belong to inactive results. No rule for the calls is given here.
# Biological target: CD276, Q5ZPR3
# Sequence (Q5ZPR3 whole entry): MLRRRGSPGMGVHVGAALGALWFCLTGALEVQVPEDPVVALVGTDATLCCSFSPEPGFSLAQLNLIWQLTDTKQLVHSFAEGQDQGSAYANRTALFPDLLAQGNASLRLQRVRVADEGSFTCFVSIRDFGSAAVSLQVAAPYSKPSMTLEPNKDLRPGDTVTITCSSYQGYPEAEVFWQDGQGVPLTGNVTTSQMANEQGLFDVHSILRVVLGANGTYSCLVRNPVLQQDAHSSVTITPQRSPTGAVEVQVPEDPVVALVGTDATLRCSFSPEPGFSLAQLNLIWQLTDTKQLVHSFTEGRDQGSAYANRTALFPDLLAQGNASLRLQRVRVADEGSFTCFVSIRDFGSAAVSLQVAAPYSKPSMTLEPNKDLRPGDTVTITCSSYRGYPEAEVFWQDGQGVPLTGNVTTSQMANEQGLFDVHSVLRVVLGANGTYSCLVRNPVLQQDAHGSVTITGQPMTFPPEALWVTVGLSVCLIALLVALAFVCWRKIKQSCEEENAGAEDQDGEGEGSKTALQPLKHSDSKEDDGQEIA
row,Binder,binding in a display sort
1,design_617_b3fadc1d-0db4-4da8-8433-818493aa2ab2_734_dldesign_0_cycle1_af2pred (protein) MAEEIIREATRVATEAARLAVKYGNEVANKALALAVEAMELAASGENAEEAKKKLEEAKKLLEEAKKIAKEKE,not found
2,design_617_b3fadc1d-0db4-4da8-8433-818493aa2ab2_797_dldesign_0_cycle1_af2pred (protein) AEELAEEAKKYIEEARKKVTELYNEAGATELAEEANEKLESAREIVESGREHPELLPAAVAFARSVADAQLRKAESLV,not found
3,design_617_b3fadc1d-0db4-4da8-8433-818493aa2ab2_820_dldesign_0_cycle1_af2pred (protein) AEGKALVEQAKALAAQGAAHPQHAAAVAGTLANIGKYLAKLGPEYAKAAADVLNAFAKAVPSVAAQAKAAAAELEKLAKEA,not found
4,design_617_b3fadc1d-0db4-4da8-8433-818493aa2ab2_836_dldesign_0_cycle1_af2pred (protein) VTPEEAKKRVEELVEEAIKLAEKADPAEAEKIRKTYETEGPLAAAAVIWAIGNRFAEKPETKEIGERLRELAIEAIRLLLAAAAA,not found
5,design_617_b3fadc1d-0db4-4da8-8433-818493aa2ab2_943_dldesign_0_cycle1_af2pred (protein) AEAAQEAAVADMEKAAAIAKKYAELFPSTADALIKAAEDALAAVKANKETAAETAKAGLKALNATIAAAMRQALADSAA,not found
6,design_617_b3fadc1d-0db4-4da8-8433-818493aa2ab2_944_dldesign_0_cycle1_af2pred (protein) AEAAAIEQLNTAVEIIESAAKAGERFARAAAGLFITLARQYADVVPKETLTALAERATAAAAPVPAVAERLAAALQEVIEA,not found
7,design_617_b3fadc1d-0db4-4da8-8433-818493aa2ab2_977_dldesign_0_cycle1_af2pred (protein) AQAVQEKAAKALATASEVAEKDQSLVPEATEAMNKASQGVALVVAGNTEEGQKLVEEALKTAEKLKKKLE,not found
8,design_617_b3fadc1d-0db4-4da8-8433-818493aa2ab2_1003_dldesign_0_cycle1_af2pred (protein) KAAALHAIKVAETLLKKAKEFLEKGKEEGPEYYKMAYATAQSAILVAQGAVEVAKKVSKKLYKKAKKLLEEAKKLAEEAKKLAE,not found
9,design_617_b3fadc1d-0db4-4da8-8433-818493aa2ab2_1042_dldesign_0_cycle1_af2pred (protein) MSAAEIIREALKLLKEAAKAAATDPAKAKELADKAIALGKENQGAALLLSNTARNLAATATPEEAAFLLEVAERARAVAEAL,not found
10,design_617_b3fadc1d-0db4-4da8-8433-818493aa2ab2_1081_dldesign_0_cycle1_af2pred (protein) GEEAAKKAQELVEKIKKLAKEIAAGTAEQAAKLLEEALKYAKEAYKLAAKADPETAAKLSAAANEELAKANRAAIALQRA,not found
11,design_617_b3fadc1d-0db4-4da8-8433-818493aa2ab2_1083_dldesign_0_cycle1_af2pred (protein) GDPEASKEALEYAKKAEELVKKAEELKDNPELAKKLIEEAKKHIHLALAEAGKAYPEVAQKVLTTVEKVLEKIKEL,not found
12,design_617_b3fadc1d-0db4-4da8-8433-818493aa2ab2_1106_dldesign_0_cycle1_af2pred (protein) GARARMEASIAQARELAAAAVAQAAAVDPAAAAAAAAALDALLAAAEAALAAGDYDAAAAAINAAVTLAIKWMQAAAAA,not found
13,design_617_b3fadc1d-0db4-4da8-8433-818493aa2ab2_1296_dldesign_0_cycle1_af2pred (protein) DGEKIQEVLDKAKELYKIAKEIEKKNPEYGKEILKLVQEALSLIAKGNAEEAMKKMEEAEKYAEEVKKKLKEEE,not found
14,design_617_b3fadc1d-0db4-4da8-8433-818493aa2ab2_1373_dldesign_0_cycle1_af2pred (protein) DAALRFAEAQLRRIERLAAEIIALGGPAWAPEAEALVAEAREALELIKTDPGAGMALLIETIERAYALLAEVRAAAA,not found
15,design_617_b3fadc1d-0db4-4da8-8433-818493aa2ab2_1384_dldesign_0_cycle1_af2pred (protein) MEELMEKVKSLGQAAIVAATAAKSAAAAGNTDAARVLLAQARRWLEEAGEAAEKAGEEAKEVYEEVRKVVEAEIAAAEAAIAAA,not found
16,design_617_b3fadc1d-0db4-4da8-8433-818493aa2ab2_1433_dldesign_0_cycle1_af2pred (protein) GVAEQAIRGLARNTVAAIEAGTLTEEGLEKALELIRGIGEAAGPAARAVAEEAIERVREAWERRKRAEAEAAAA,not found
17,design_617_b3fadc1d-0db4-4da8-8433-818493aa2ab2_1528_dldesign_0_cycle1_af2pred (protein) AQAVLQAASEAMVEAARVGSRASPEDRARLRALLAATSTAAIAAARGDGQAALDQAAALAAELTAAVEAVKARA,not found
18,design_617_b3fadc1d-0db4-4da8-8433-818493aa2ab2_1608_dldesign_0_cycle1_af2pred (protein) SEAERIAKAAKEMIEQQKKAGVEGSPVSAEISAKNMEANAKAHSKAIIAADPKTGKKLAKEVKKYAEEAKKEVEEAAKKKLAA,not found
19,design_617_b3fadc1d-0db4-4da8-8433-818493aa2ab2_1686_dldesign_0_cycle1_af2pred (protein) MEEYLEEAKRFAESVIELSKLLLEGAPYNPALSAASLAALRKQAKARAEEAAKIDPEAAEALEKAAKTAEEAEKKAKALAA,not found
